Assay outcomes as filed in PubChem BioAssay.
LmPK inhibitor: LmPK (Leishmania mexicana) enzyme inhibition | purified LmPK, Kinase-Glo ATP luminescence, 1 h | Potency, µM (doses to about 57.5 µM), for inactives: at the top dose activity change, negative = inhibition, usual class: inhibitors | AID 1721 | actives 0.37% (n = 290,000) | Q27686; note: potency is the fitted concentration of half-maximal effect; % is set by controls: 0 for no effect and ±100 for the full control effect
Target sequence (Q27686 whole entry, looked up): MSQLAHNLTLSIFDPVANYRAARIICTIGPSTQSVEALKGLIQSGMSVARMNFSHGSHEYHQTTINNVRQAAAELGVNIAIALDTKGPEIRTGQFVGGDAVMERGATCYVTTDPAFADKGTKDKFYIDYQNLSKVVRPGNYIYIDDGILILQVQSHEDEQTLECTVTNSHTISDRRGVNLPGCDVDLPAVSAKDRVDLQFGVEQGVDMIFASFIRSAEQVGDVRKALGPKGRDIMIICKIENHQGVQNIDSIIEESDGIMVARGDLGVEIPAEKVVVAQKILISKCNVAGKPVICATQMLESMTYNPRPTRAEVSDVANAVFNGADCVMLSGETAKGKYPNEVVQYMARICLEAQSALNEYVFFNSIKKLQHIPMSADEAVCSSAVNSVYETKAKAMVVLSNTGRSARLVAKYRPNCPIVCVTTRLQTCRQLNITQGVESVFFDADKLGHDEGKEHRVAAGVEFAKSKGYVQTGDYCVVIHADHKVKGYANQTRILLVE
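qHTS format; LmPK 0.1 nM; substrates PEP 0.5 mM and ADP 0.1 mM. One-hour room-temperature incubation, then coupled luciferase luminescence; 0.5 nM enzyme wells mark activation.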
Shiga inhibitor: Shiga toxin inhibition. Vero cells, Shiga toxin protein synthesis inhibition reporter. inhibition, % at 38.7 µM. actives 9.2% (n = 290,000). AID 2315; in the data active = inhibition mostly above about 28%, no sharp cut-off; inactive = mostly below about 43%; note: 0% is about no effect
Pf growth 96h: P. falciparum growth inhibition at 96 hours; P. falciparum luciferase reporter growth, 96 h; Potency, µM (highest dose often 28.7 µM), without a hit: at the top dose activity change, negative = inhibition, most hits filed as inhibitors; actives 6.9% (n = 320,000); AID 504834; note: potency is the fitted concentration of half-maximal effect; % is set by controls: 0 for no effect and ±100 for the full control effect
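Two-generation exposure (96 h) targets delayed-death phenotype. Reporter parasites carrying integrated firefly luciferase, in red cells at 2% hematocrit and 0.05% parasitemia final, kept at 37 C, 5% CO2; luminescence loss indicates inhibition.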
Pf growth 48h: P. falciparum growth inhibition at 48 hours (one generation). actives 5.9% (n = 310,000). Potency, µM (highest dose often 28.7 µM), for inactives: top-dose activity change, negative = inhibition, most hits filed as inhibitors. P. falciparum luciferase growth in erythrocytes, 48 h; note: potency is the fitted concentration of half-maximal effect; % is set by controls: 0 for no effect and ±100 for the full control effect
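Here the parasites carry a stable luciferase gene and grow inside erythrocytes in Albumax-based RPMI medium with compound for one erythrocytic cycle. Activity is scored as loss of luminescent signal.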
Cycloheximide cs: affects cycloheximide protein synthesis inhibition readout, counter-screen. cell reporter, cycloheximide protein synthesis inhibition counterscreen. max response, %. actives 12% (n = 300,000). AID 2314; in the data active = max response mostly above about 13%, no sharp cut-off; inactive = mostly below about 14%; note: read at 38.3 µM for the half of the compounds with a filed dose; 0% is about no effect
Starred values were filed as active, the others as inactive; i = inactive; ? = inconclusive; . = no result given; [ ] = another dose, or the depositor's remark. Only some compounds are listed: those with a hit (about 22% of all), similar ones and a draw of the others. Unless noted, calls come from the whole dose curve; as a rule, active = well fitted inhibition curve with a large enough effect; inconclusive = small, poorly fitted or top-dose-only effect, or another doubt; inactive = no such curve, though single readings can be large or run the other way.

SMILES | LmPK inhibitor | Shiga inhibitor | Pf growth 96h | Pf growth 48h | Cycloheximide cs
CC(=O)Nc1ccccc1-c1nc2ccc(C(=O)N3CCN(c4cccc(C)c4)C(C)C3)cc2[nH]c1=O (stereo not given) | 6.0% | -11.3 | 6.57µM* | . | -4.1
CN(C)C1=NCCN1CC1CCCCC1 | . | . | 0.0% | 6.0% | .
CCOC(=O)C1=C(CCc2ccccc2)NC(=O)NC1c1cccc([N+](=O)[O-])c1 (stereo not given) | -0.7% | -2.1 | 56.3% | ? | 4.3
Cc1nnc(-c2cccc(Br)c2)c2cn(-c3ccccc3)nc12 | 0.3% | -5.7 | 12.7%[5.75 µM] | 11.2% | -1.8
COc1ccc(N(CC(=O)Nc2ccc(Cc3ccncc3)cc2)S(=O)(=O)c2ccccc2)cc1 | 9.4% | -8.7 | 3.2% | 13.1µM* | -2.5
Cc1nn(C)cc1/C=N/NC(=O)c1ccc2c(c1)OCO2 | -12.4% | 26.2 | 49.1% | 31.8% | 15.5*
CN1CCN(c2ccc(NC(=O)c3ccco3)cc2Cl)CC1 | -2.9% | 55.4 | -6.0% | 10.5% | 46.6*
CC1=C2C(=O)C3C(CC=C4CC(O)CCC43C)C2CCC12OC1CC(C)CNC1C2C (stereo not given) | 3.6% | -7.4 | ? | 13.1µM* | -1.3
COCCCNc1oc(/C=C/c2ccccc2)nc1C#N | 0.0% | 73.7* | -16.1% | 155.6% | 35.0*
Cc1ccc(C)c(S(=O)(=O)NCc2ccc(C(=O)NCc3ccccn3)cc2)c1 | 1.5% | 15.4 | . | -12.2% | -1.4
CN1CCN(c2nc3ccccn3c(=O)c2C=C(C#N)C#N)CC1 | 2.7% | 3.8 | 28.4% | -10.1% | -1.8
COc1ccccc1CNC(=S)NCc1ccc(Cl)cc1 | 2.4% | 15.3 | -18.4% | ? | 10.1
CCCCn1c(N)c(N(CCC(C)C)C(=O)C2CC(=O)N(CCc3ccc(OC)c(OC)c3)C2)c(=O)[nH]c1=O (stereo not given) | . | . | 0.7% | ? | .
Cc1ccc(N2CC(C(=O)OCc3nc(N)nc(Nc4ccccc4C)n3)CC2=O)cc1 (stereo not given) | . | . | 3.4% | 32.1% | .
Oc1ccc(CN2CCCCC2)c2cccnc12 | 2.3% | 0.6 | -0.9% | ? | -3.2
CCN1CCN(C(=S)Nc2cc(S(=O)(=O)N(CC)CC)ccc2C)CC1 | 0.1% | 6.8 | 1.3% | 0.0% | 0.5
CCc1[nH]nc2c1C1(CCN(C(=O)OCc3ccccc3)CC1)C(C#N)=C(N)O2 | 6.6% | 6.6 | 0.185µM* | -25.9% | 2.3
Cc1ccc(NC(=O)Nc2ccccc2CC[N+](=O)[O-])cc1 | 2.5% | -2.4 | 48.1% | 29.0% | 16.1*
O=c1oc2cc(Br)ccc2n1Cc1ccccc1 | 3.6% | -15.1 | 47.8% | 13.5% | 1.3
Cc1ccc(C)c(Nc2nc(-c3cccnc3)cs2)c1 | 9.4% | 111.1* | -0.4% | ? | 23.9*
CCC1OC(=O)C[C@H](O)C(C)[C@@H](O[C@@H]2OC(C)C(O)C(N(C)C)C2O)C(CCN2CC(C)CC(C)C2)CC(C)C(=O)/C=C/C(C)=C\[C@@H]1COC1OC(C)C(O)C(OC)C1OC (stereo not given in full) | . | . | 3.79µM* | ? | .
O=S(=O)(c1ccc(Cl)c(NC(=S)Nc2ccccc2N2CCOCC2)c1)N1CCOCC1 | -1.1% | -2.5 | -27.2% | 7.6% | -5.8
Cc1nc(-c2noc(-c3cccc(Cl)c3)n2)c(C(F)(F)F)o1 | -10.2% | 18.3 | 54.2% | 34.1% | 4.5
CC(=O)N/C(=N\c1nc(C)cc(C)n1)Nc1ccc2ccccc2c1 | 12.1% | 125.3* | 20.8% | 52.2% | 39.5*
COc1ccc(-c2ccc(-c3noc(C(C)C)n3)c(OC)n2)cc1 | -0.3% | 69.4 | -3.0% | 24.1% | 39.6*
SMILES | LmPK inhibitor | Shiga inhibitor | Pf growth 96h | Pf growth 48h | Cycloheximide cs
COc1cc2[nH]c(=S)nc(NCc3cccs3)c2cc1OC | -0.6% | -6.2 | 5.3% | ? | 3.5
Cc1c[nH]c2cccc(OCC(CNC(C)(C)C)OC(=O)c3ccccc3)c12 (stereo not given) | -1.9% | -2.5 | ? | ? | -4.3
CCCOc1ccc(N2C(=O)CC(N3CCC(c4nc5ccccc5o4)CC3)C2=O)cc1 (stereo not given) | -2.2% | -3.8 | ? | -36.3%[5.75 µM] | -1.0
Cc1ccc(-c2nnc(Nc3ccc4c(c3)OCO4)c3ccccc23)cc1S(N)(=O)=O | 5.5% | -13.6 | 2.94µM* | ? | -3.6
CCCCn1c(C)cc2c(c1=O)C1O[C@](c3ccsc3)(Cc3cc(OC)c(OC)cc31)O2 | -9.0%[11.5 µM] | i | ? | ? | 5.7
O=C(O)/C=C/c1ccc(S(=O)(=O)NCc2cccnc2)cc1 | -2.3% | -3.1 | 48.0% | 0.4% | -2.9
CC(C)(CC(=O)O)CC(=O)NNc1ncccc1C#N | -0.9% | -5.3 | -12.0% | 4.15µM* | -1.3
Nc1c(C(=O)NC2CCCC2)c2nc3ccccc3nc2n1CC1CCCO1 (stereo not given) | 1.4% | -16.3 | -18.7% | 10.4µM* | -3.0
O=C(c1ccc2ccccc2c1)C1CCCN(S(=O)(=O)c2cccnc2)C1 (stereo not given) | 1.1% | 3.4 | 25.4% | ? | -1.5
COc1ccccc1/C=C1\SC(=O)N(CC(=O)NCCCn2ccnc2)C1=O | -2.0% | -3.1 | ? | 11.7µM* | -0.9
Oc1ccc(CNc2ccc(C(F)(F)F)cc2Cl)c2cccnc12 | . | . | 3.29µM* | 1.65µM* | .
CCCS(=O)(=O)N1CCCC(c2nc(-c3cccc(OC)c3)no2)C1 (stereo not given) | 3.2% | 44.7 | -2.0% | 28.8% | 17.8*
CNc1cc(C(F)(F)F)nc(-c2ccccn2)n1 | 0.3% | -4.2 | ? | ? | 7.4
CCOCc1c(C(=O)OCC(=O)NCc2ccc(F)cc2)oc2ccccc12 | . | . | 14.5% | -17.8% | .
COc1ccccc1OCC(=O)NCCSCc1cccc(Cl)c1 | 1.9% | -11.1 | 11.7µM* | 10.6% | -3.6
CNC1CC(N)[C@H](O)[C@@H](O[C@@H]2OC(CO)C3OC4(OC(C(N)CO)C(O)C(O)C4O)O[C@@H]3[C@H]2O)C1O (stereo not given in full) | . | . | 14.2% | -5.3% | .
CN(c1nc2ccccc2n2c(C3CC3)nnc12)S(=O)(=O)c1ccccc1 | 2.5% | -11.2 | -11.1% | -13.0% | -3.3
Nc1nn(-c2ccccc2)c2ccc([N+](=O)[O-])cc12 | 6.9% | 33.7 | ? | 54.2% | 26.1*
CCN(CC)/[N+]([O-])=N/Oc1cc(O/N=[N+](\[O-])N(C)C)c([N+](=O)[O-])cc1[N+](=O)[O-] | . | -5.9 | . | . | 1.2
COc1ccccc1NC(=O)CSc1nnc(-c2ccc(C)cc2)o1 | -1.3% | 55.7 | ? | 281.4% | 41.0*
CCC(C)C(NC(=O)OC(C)(C)C)C(=O)NC(C(=O)NC(C)C(N)=O)C(C)C (stereo not given) | -5.9% | 12.6 | 5.1% | 7.5% | -2.7
CCOC(=O)C1CCN(c2ncnc3c2cnn3C)CC1 | 2.2% | -2.9 | 128.0% | 8.1% | -2.1
Clc1c2c(nc3ccccc13)CCC2 | 0.3% | -6.4 | -13.7% | 18.5% | -1.9
Cn1cc(C(F)(F)F)nc1-c1ccc(OCC(O)CNCCOc2ccc(O)c(C(N)=O)c2)cc1 (stereo not given) | -0.8% | -7.5 | ? | 9.28µM* | -3.5
